Results as given in the supplement of paper PMC9942566.
Structures can show the parent of a compound that is named as a salt. ± gives the standard deviation of the averaged measurements.

These molecules were tested on Serratia marcescens K904 PosmB-luxCDABE reporter (pMQ747) (assay: PosmB-lux reporter fold induction (RLU/OD600 relative to no-compound control), highest over Biolog concentrations; higher = stronger Rcs reporter activation). Settings: wild type K904; 4 h.
Description: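 Serratia marcescens K904 (wild type) or its isogenic ΔrcsB mutant, carrying the Rcs-dependent PosmB-luxCDABE reporter plasmid pMQ747, was grown in LB at OD600 0.1 in Biolog Phenotype MicroArray plates PM11-20 for 4 h at 30-32°C. Each compound is present at 3-4 proprietary concentrations (not stated); per the Fig. S1 legend the value given is the highest fold over those wells. Three independent trials.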
C[C@H]1c2cccc(O)c2C(=O)C2=C(O)[C@]3(O)C(=O)C(C(N)=O)=C(O)[C@@H](N(C)C)[C@@H]3[C@@H](O)[C@@H]21 [Doxycycline] (Biolog plate: PM13, well positions: C5-8) was tested, and the “PosmB-lux reporter fold induction” value was 1.48 ± 0.11. For NCC[C@H](O)C(=O)N[C@@H]1C[C@H](N)[C@@H](O[C@H]2O[C@H](CN)[C@@H](O)[C@H](O)[C@H]2O)[C@H](O)[C@H]1O[C@H]1O[C@H](CO)[C@@H](O)[C@H](N)[C@H]1O [Amikacin] (Biolog plate: PM11, well positions: A2-4), the “PosmB-lux reporter fold induction” value was 1.4 ± 0.2. With Nc1ccc2cc3ccc(N)cc3nc2c1 [proflavine] (Biolog plate: PM20, well positions: D1-4) the “PosmB-lux reporter fold induction” value was 1.15 ± 0.24. For Cn1c(=O)c2c(ncn2C)n(C)c1=O [caffeine] (Biolog plate: PM17, well positions: H5-8), the “PosmB-lux reporter fold induction” value was 1.68 ± 0.37. CSCCC(N)C(=O)NO (racemic) [DL-methionine hydroxamate] (Biolog plate: PM17, well positions: F5-8) was tested, and the “PosmB-lux reporter fold induction” value was 1.74 ± 0.48. With CO[C@@]1(NC(=O)C(C(=O)O)c2ccc(O)cc2)C(=O)N2C(C(=O)O)=C(CSc3nnnn3C)CO[C@@H]21 (some centres not stated) [Moxalactam] (Biolog plate: PM13, well positions: H5-8) the “PosmB-lux reporter fold induction” value was 1.69 ± 0.24. With CN(C)[C@@H]1C(O)=C(C(N)=O)C(=O)[C@@]2(O)C(O)=C3C(=O)c4c(O)cccc4[C@@](C)(O)[C@H]3C[C@@H]12 [Tetracycline] (Biolog plate: PM12, well positions: A5-8) the “PosmB-lux reporter fold induction” value was 1.53 ± 0.2. For Oc1c(Cl)cc(Cl)c2cccnc12 [5,7-Dichloro-8-hydroxyquinoline] (Biolog plate: PM15, well positions: C1-4), the “PosmB-lux reporter fold induction” value was 2.24 ± 0.92. In the case of O=C(O)c1cc(O)c(O)c(O)c1 [gallic acid] (Biolog plate: PM19, well positions: A5-8), the “PosmB-lux reporter fold induction” value is reported as 1.46 ± 0.28. With COc1ccc(CO)cc1OC [3,4-Dimethoxy-benzyl alcohol] (Biolog plate: PM15, well positions: F1-4) the “PosmB-lux reporter fold induction” value was 2.75 ± 1.1. With CN(C)C(=O)/N=N/C(=O)N(C)C [diamide] (Biolog plate: PM16, well positions: D5-8) the “PosmB-lux reporter fold induction” value was 1.26 ± 0.35. CN(C)[C@@H]1C(O)=C(C(N)=O)C(=O)[C@@]2(O)C(O)=C3C(=O)c4c(O)ccc(Cl)c4[C@@](C)(O)[C@H]3C[C@@H]12 [Chlortetracycline] (Biolog plate: PM11, well positions: A5-8) was tested, and the “PosmB-lux reporter fold induction” value was 1.48 ± 0.4. In the case of O=c1ccc2ccc(O)cc2o1 [umbelliferone] (Biolog plate: PM19, well positions: C5-8), the “PosmB-lux reporter fold induction” value is reported as 1.07 ± 0.18. In the case of NCC(=O)NO [glycine hydroxamate] (Biolog plate: PM16, well positions: H1-4), the “PosmB-lux reporter fold induction” value is reported as 2.05 ± 0.2. N=C(N)N [Guanidine hydrochloride] (Biolog plate: PM15, well positions: A5-8) was tested, and the “PosmB-lux reporter fold induction” value was 1.84 ± 0.099. CN[C@H](CC(C)C)C(=O)N[C@H]1C(=O)N[C@@H](CC(N)=O)C(=O)N[C@H]2C(=O)N[C@H]3C(=O)N[C@H](C(=O)N[C@H](C(=O)O)c4cc(O)cc(O)c4-c4cc3ccc4O)[C@H](O)c3ccc(c(Cl)c3)Oc3cc2cc(c3O[C@@H]2O[C@H](CO)[C@@H](O)[C@H](O)[C@H]2O[C@H]2C[C@](C)(N)[C@H](O)[C@H](C)O2)Oc2ccc(cc2Cl)[C@H]1O [Vancomycin] (Biolog plate: PM12, well positions: C5-8) was tested, and the “PosmB-lux reporter fold induction” value was 5.39 ± 2. In the case of Cc1ccc2c(Cl)cc(Cl)c(O)c2n1 [5,7-Dichloro-8-hydroxy-quinaldine] (Biolog plate: PM15, well positions: B9-12), the “PosmB-lux reporter fold induction” value is reported as 2.01 ± 0.87. For O=C(O)c1ccccc1S [Thiosalicylic acid] (Biolog plate: PM17, well positions: A9-12), the “PosmB-lux reporter fold induction” value was 1.12 ± 0.27. Oc1c(Cl)cc(Cl)c(Cl)c1Cc1c(O)c(Cl)cc(Cl)c1Cl [hexa-chlorophene] (Biolog plate: PM20, well positions: E9-12) was tested, and the “PosmB-lux reporter fold induction” value was 1.62 ± 0.6. In the case of C/C=C/C=C/C(=O)O [sorbic acid] (Biolog plate: PM16, well positions: H9-12), the “PosmB-lux reporter fold induction” value is reported as 2.12 ± 0.59. N[C@@H]1CONC1=O [D-Cycloserine] (Biolog plate: PM15, well positions: B1-4) was tested, and the “PosmB-lux reporter fold induction” value was 1.37 ± 0.23. In the case of CC1(C)S[C@@H]2[C@H](NC(=O)C(C(=O)O)c3ccccc3)C(=O)N2[C@H]1C(=O)O (some centres not stated) [Carbenicillin] (Biolog plate: PM12, well positions: A9-12), the “PosmB-lux reporter fold induction” value is reported as 2.2 ± 0.17.
